Results as given in the supplement of paper PMC9262897, “Low-cost anti-mycobacterial drug discovery using engineered E. coli” (Nature Communications, 2022).
Counter-ions that a name gives are not always drawn. ± gives the standard deviation of the averaged measurements.

test system: E. coli TESEC Mtb Alr; assay: growth (OD600 after 10 h); higher = more growth (less inhibition); conditions: arabinose 10000000 nM; compound 0.1 mM; raw OD600 reference: median of DMSO wells […], cell-free background 0.052
Procedure: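 TESEC Mtb Alr E. coli (ΔaraC ΔtolC ΔentC Δalr ΔdadX, arabinose-inducible Mtb Alr) or the Alr+ wild-type control strain, grown in defined M9-fructose medium without D-alanine in 96-well plates with Prestwick library compounds at 0.1 mM and 1% DMSO. Low Alr induction is 0.1 µM arabinose and high induction is 10 mM arabinose.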

Compound | growth
CC(N)C(O)c1ccccc1 (stereo not given) [Phenylpropanolamine hydrochloride] | 0.345 ± 0.015
CC[C@@]1([C@@H]2O[C@@H]([C@H]3O[C@@](O)(CO)[C@H](C)C[C@@H]3C)C[C@@H]2C)CC[C@H]([C@]2(C)CC[C@]3(C[C@H](O)[C@@H](C)[C@@H]([C@@H](C)[C@@H](OC)[C@H](C)C(=O)O)O3)O2)O1 [Monensin sodium salt] | 0.149 ± 0.013
CC(C)[N+](C)(CCC(C(N)=O)(c1ccccc1)c1ccccc1)C(C)C [Isopropamide iodide] | 0.331 ± 0.013
CN1C[C@H](C(=O)N[C@]2(C)O[C@@]3(O)[C@@H]4CCCN4C(=O)[C@H](Cc4ccccc4)N3C2=O)C[C@@H]2c3cccc4[nH]cc(c34)C[C@H]21 [Dihydroergotamine tartrate] | 0.0688 ± 0.0007
CN1[C@@H]2C[C@@H](OC(=O)[C@H](CO)c3ccccc3)C[C@H]1[C@@H]1O[C@@H]12 [Scopolamine hydrochloride] | 0.36 ± 0.01
CN1[C@@H]2CC[C@H]1C[C@@H](OC(=O)[C@H](CO)c1ccccc1)C2 [Hyoscyamine (L)] | 0.34 ± 0.02
CN(C)C(=O)Oc1ccc[n+](C)c1 [Pyridostigmine iodide] | 0.355 ± 0.0089
CC[N+]1(C)CCCC(OC(=O)C(O)(c2ccccc2)c2ccccc2)C1 (stereo not given) [Pipenzolate bromide] | 0.348 ± 0.025
CC(Cc1ccccc1)NCCC(c1ccccc1)c1ccccc1 (stereo not given) [Prenylamine lactate] | 0.0499 ± 0.00064
C#C[C@]1(O)CC[C@H]2[C@@H]3CCC4=CC(=O)CC[C@]4(C)[C@H]3CC[C@@]21C [Ethisterone] | 0.39 ± 0.055
